Measurements from PubChem BioAssay (NCI).
Compounds without any hit were thinned out: in the full panel of roughly 83,000, 20% have a hit.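 Results are percent growth after 48 hours of single-concentration exposure. 100 means growth as in untreated cells, lower positive values show inhibition; negative values down to -100 show cell death.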 Values without a mark were called inactive. The source made the active and inactive calls. The calls were made as follows: active = growth percent below 10; inactive = the rest.

Assays:
Assay in all cases: NCI-60 one-dose screen, 48 h (100 = growth as untreated, 0 = no growth, -100 = all killed)
Settings in all cases: 10 µM unless noted
[1] = test system: NCI-H226 lung
[2] = test system: NCI-H322M lung
[3] = test system: HOP-62 NSCLC
[4] = test system: NCI-H460 lung
[5] = test system: HOP-92 NSCLC
[6] = test system: NCI-H522 lung
[7] = test system: A549/ATCC NSCLC
[8] = test system: 786-0 renal
[9] = test system: COLO 205 colon
[10] = test system: DU-145 prostate
[11] = test system: K-562 leukemia
[12] = test system: MALME-3M melanoma
[13] = test system: MDA-MB-231 breast
[14] = test system: RXF 393 renal
[15] = test system: SF-268 CNS
[16] = test system: SF-295 CNS
[17] = test system: SF-539 CNS
[18] = test system: UACC-257 melanoma
[19] = test system: M14 melanoma
[20] = test system: HCT-15 colon

SMILES | growth [1] | growth [2] | growth [3] | growth [4] | growth [5] | growth [6] | growth [7] | growth [8] | growth [9] | growth [10] | growth [11] | growth [12] | growth [13] | growth [14] | growth [15] | growth [16] | growth [17] | growth [18] | growth [19] | growth [20]
COc1cc2nc(-c3ccc(C)cc3)cc(OCCCNCC3CCCO3)c2cc1OC (stereo not given) | 89.4% | 70.4% | 75.2% | 38% | 47% | 59.1% | 61.6% | 73.5% | 45.4% | 60% | 43.6% | 50% | 59.1% | 59.6% | 79.7% | 59.9% | 73.7% | 17.8% | 14.3% | 38%
CC1=C(C)C(=O)C(Nc2cccc(C(F)(F)F)c2)=C(Cl)C1=O | 90.9% | 101% | 91% | 94.9% | 48.9% | 17.7% | 96.8% | 102% | 102% | 99.7% | 3.78% (active) | 94.4% | 19% | 97.8% | 94.3% | 96.2% | 93.4% | 78.5% | 85.2% | 65.7%
O=c1[nH]c2ccccc2cc1CSc1ccccc1Nc1nccc(-c2ccc(C(F)(F)F)cc2)n1 | 56.8% | 90.5% | 78.5% | 40.8% | 20.5% | 80% | 57.6% | 45.4% | 104% | 73.4% | 58.6% | 63.6% | 69% | 2.21% (active) | 70.4% | 72.7% | 45.5% | 104% | 92.1% | 69.1%
COc1ccc(NC(=O)c2sc3nc(-c4cnccn4)cc(-c4cccs4)c3c2N)cc1 | 35.5% | 82.3% | 84.4% | 55.3% | 57.7% | 78.2% | 72.5% | 62.7% | 64.7% | 88.9% | 54.5% | 86.5% | 79.7% | 31.7% | 81% | 84% | -14.2% (active) | 85.1% | 81.2% | 66.5%
C#Cc1nc(C2=C(C)/C(=N/OCc3ccccc3)CC2)cs1 | 48.4% | 92.6% | 55.6% | 39.6% | -79.2% (active) | -56.9% (active) | 84.5% | -95.7% (active) | 83.5% | 88.5% | 75.5% | -44% (active) | -39.2% (active) | 33.6% | 0.651% (active) | -84% (active) | -86.5% (active) | 84.4% | 75.4% | 53.4%
COc1ccc(-c2nc3ccc(-c4nnc(SCC(=O)Nc5ccc(C(=O)/C=C/c6ccc(Cl)cc6)cc5)o4)cc3[nH]2)cc1OC | 98.5% | 95.8% | 103% | 103% | 105% | 98.4% | 103% | 103% | 116% | 109% | 92.7% | 95.1% | 95.2% | 106% | 106% | 98% | 83.8% | 112% | 108% | 97.1%
CCOC(=O)c1c(Nc2ccccc2)nn2c(N)c(C#N)c(-c3ccc(Cl)cc3)nc12 | 42.1% | 77.4% | 53.9% | 12.1% | 43.2% | 72.3% | 46% | 38.7% | 69.4% | 62% | 69.1% | 85% | 69.9% | 64.6% | 61.1% | 26.8% | 64.3% | 95.8% | 81.2% | 76%
CCC/C=C/C=C/C(=O)N[C@@H](Cc1cc(F)cc(F)c1)C(=O)N[C@@H]1C(=O)N2CCC[C@H]2C(=O)N2CCCC[C@H]2C(=O)N[C@@H](C)C(=O)N2C[C@H](C)C[C@H]2C(=O)O[C@H]1C | 19.9% | 36.5% | 31.6% | 11.9% | 23% | 17.9% | 31.8% | 37.8% | -54.1% (active) | 22.6% | 17.6% | 30.8% | 28.7% | 46.3% | 31.3% | 10.3% | 38.3% | 17% | 16.5% | 16.2%
Clc1ccc(-c2cn3cc(Cc4ccc(Cl)c(Cl)c4)sc3n2)cc1 | 85.7% | 70.5% | 70.4% | 22.5% | 81.8% | 76% | 61.3% | 84% | 42.7% | 69.6% | 34.7% | 86.3% | 72.7% | 104% | 86.2% | 35.8% | 83.8% | 52.3% | 20.2% | 60.7%
CCOC(=O)c1c(NC(=O)c2cccc(C(F)(F)F)c2)sc2cc(O)ccc12 | 98.1% | 98% | 99.3% | 99.9% | 102% | 81.3% | 101% | 109% | 107% | 98.9% | 97.3% | 92.4% | 87.1% | 113% | 96.9% | 102% | 89.7% | 108% | 101% | 92.8%
Cc1cc(C(=O)Nc2sc3c(c2C(N)=O)CCC(=O)C3)ccc1OCCN1CCCCC1 | 109% | 111% | 119% | 99.4% | 113% | 90.8% | 81.1% | 111% | 106% | 99.2% | 53.2% | 102% | 101% | 112% | 99.4% | 113% | 94.2% | 107% | 108% | 83.3%
CC(C)(C)Nc1nc2c(OCCc3ccccc3)cccn2c1-c1cccc(F)c1 | -7.74% (active) | 20.1% | -33.2% (active) | -11% (active) | -27% (active) | -0.543% (active) | 12.3% | 5.13% (active) | -75% (active) | 22.7% | 1.65% (active) | -10.8% (active) | -40.9% (active) | -43% (active) | 18.8% | -38.2% (active) | -62.6% (active) | 1.34% (active) | -3.59% (active) | -60.2% (active)
Cc1cccc2sc(/N=C(\N)C(Cl)(Cl)Cl)nc12 | 100% | 103% | 81.5% | 100% | 101% | 95.7% | 92.2% | 93.9% | 110% | 92.2% | 100% | 102% | 96.2% | 120% | 94.5% | 94.4% | 99.4% | 104% | 101% | 102%
COC1CCN(Cc2ccc3c(NNC(=O)c4cnccn4)nc4cc(F)ccc4n23)C1 (stereo not given) | 28.9% | 30.8% | 30.4% | 6.39% (active) | 40.4% | 7.95% (active) | 18.9% | 12.7% | 12.5% | 34.8% | 12% | 48.6% | 19.8% | 37.9% | 35.8% | 21.4% | 4.26% (active) | -3.02% (active) | 3.22% (active) | 28.7%
COc1ccc(N/N=C/c2c(-c3ccc(S(C)(=O)=O)cc3)nc3ccccn23)cc1 | 71% | 50% | 57.4% | 21.8% | 23% | 3.48% (active) | 36.9% | 48% | 55.1% | 40.1% | 8.66% (active) | 75.1% | 38.7% | 79.3% | 55.7% | 6.91% (active) | 55.4% | 70.6% | 18.4% | 19.3%
COc1cc(-c2nc3ccc(-c4nnc(SCC(=O)Nc5ccc(C(=O)/C=C/c6ccc(Cl)cc6)cc5)o4)cc3[nH]2)cc(OC)c1OC | 91.7% | 96.2% | 101% | 105% | 82.2% | 92.6% | 101% | 90.8% | 108% | 104% | 83.8% | 101% | 91.6% | 112% | 99.2% | 97.7% | 74.7% | 112% | 105% | 86.9%
